From PubChem BioAssay
DT40 TDP1 no CPT: qHTS for Inhibitors of human tyrosyl-DNA phosphodiesterase 1 (TDP1): qHTS in cells in absence of CPT; Potency, µM (top dose mostly 46.2 µM), for the others: at the highest dose activity change, negative = growth inhibition, actives largely listed as inhibitors; AID 686978, 2013; DT40 Tdp1-/- hTDP1 cells, no CPT, ATP luminescence, 48 h; actives 15% (n = 420,000); note: nearly all actives have a fitted effect of over 55% in size
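Stably hTDP1-transfected Tdp1-null chicken DT40 cells were treated with library compounds minus camptothecin and grown for at least 48 hr at 37 °C, after which cellular ATP was quantified by luminescence.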
RORgamma inh: inhibitors of mouse ROR gamma transcriptional activity | P51450 | Drosophila S2 Gal4-RORgamma UAS-luciferase reporter, 20 h | Potency, µM (titrated, usually from 53.6 µM), without a hit: at the top dose activity change, negative = inhibition, usual class: inhibitors | actives 5.4% (n = 310,000); note: nearly all actives have a fitted effect of over 60% in size
Target sequence (P51450 whole entry, looked up, the tested form may be a part): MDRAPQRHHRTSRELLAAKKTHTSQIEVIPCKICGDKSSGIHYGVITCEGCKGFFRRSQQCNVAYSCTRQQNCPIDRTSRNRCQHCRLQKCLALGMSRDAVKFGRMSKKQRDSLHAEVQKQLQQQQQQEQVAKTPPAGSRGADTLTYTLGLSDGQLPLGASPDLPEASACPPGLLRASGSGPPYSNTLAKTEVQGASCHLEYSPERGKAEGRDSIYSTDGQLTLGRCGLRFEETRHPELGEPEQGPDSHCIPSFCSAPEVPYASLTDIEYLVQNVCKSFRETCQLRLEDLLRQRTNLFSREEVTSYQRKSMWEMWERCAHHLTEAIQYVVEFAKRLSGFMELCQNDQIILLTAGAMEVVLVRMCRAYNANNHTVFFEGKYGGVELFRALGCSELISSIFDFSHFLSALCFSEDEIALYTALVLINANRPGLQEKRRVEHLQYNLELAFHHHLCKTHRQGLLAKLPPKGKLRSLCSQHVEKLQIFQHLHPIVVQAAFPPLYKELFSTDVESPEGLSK
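ROR gamma transcriptional activity was tracked as Gal4-UAS luciferase output in stably transfected Drosophila Schneider cells, with compound added 1 hr before 700 uM copper sulfate induction and a 20 hr ambient-temperature incubation.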
Gal4-VP16 FLuc: Gal4-VP16 reporter inhibition counter-screen. Drosophila S2 Gal4-VP16 UAS-luciferase, luminescence, 20 h. AID 2546. actives 3.5% (n = 310,000). Potency, µM (doses to about 53.6 µM), for inactives: at the highest dose activity, negative = inhibition, usual class: inhibitors;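 note: Gal4-VP16 expression switched on by copper sulfate through the metallothionein promoter; nearly all actives have a fitted effect of over 50% in size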
DT40 TDP1 CPT: growth inhibition of DT40 Tdp1-/-;hTDP1 cells with camptothecin (screen for TDP1 inhibitors); actives 12% (n = 420,000); Potency, µM (top dose mostly 46.2 µM), without a hit: at the highest dose activity change, negative = growth inhibition, usual class: inhibitors; chicken DT40 Tdp1-/-;hTDP1 cells + 20 nM CPT, ATP luminescence, 48 h; note: nearly all actives have a fitted effect of over 55% in size
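Chicken DT40 Tdp1-/- cells complemented with human TDP1, 400 cells/well, exposed to compounds plus 20 nM camptothecin for at least 48 h at 37 C; viability read as ATP content by CellTiter-Glo luminescence.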
ELG1 DNA repair: inhibitors of ELG1-dependent DNA repair in HEK293T cells; AID 504467; HEK293T ELG1-luciferase reporter, luminescence, 16 h; DNA damage induced by 5-fluorouridine; actives 2.3% (n = 330,000); Potency, µM (top dose mostly 46.1 µM), for the others: top-dose activity change, negative = inhibition, hits mostly inhibitors; note: nearly all actives have a fitted effect of over 55% in size
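HEK293T cells expressing luciferase-tagged ELG1 (2,000/well) received 5-Fluorouridine plus compound or DMSO for 16 hr at 37 °C. Luciferase was read by ONE-Glo luminescence after 30 min at room temperature.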
ALOX12 inh: blocks human arachidonate 12S-lipoxygenase | P18054 | purified 12hLO, xylenol orange hydroperoxide absorbance | Potency, µM (titrated, usually from 108 µM), for the others: at the highest dose activity change, negative = inhibition, usual class: inhibitors | actives 1.1% (n = 580,000) | AID 1671190
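Hydroperoxide product was detected by ferrous iron/xylenol orange as the 573 to 405 nm absorbance ratio. Arachidonic acid at 40 uM (final) was turned over for 30 min at room temperature by 150 nM human 12hLO, pH 7.0 Hepes buffer, after 15 min compound preincubation.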
Numbers without * were called inactive; ? = inconclusive; . = no result given; [ ] = remark or other dose. Hits are enriched below; roughly 15% of the tested compounds scored in any of these assays. Calls come from the whole dose curve; as a rule, active = well fitted curve in the direction sought with a large enough effect; inconclusive = small, poorly fitted or top-dose-only effect, or another doubt; inactive = no such curve, though single readings can be large; an effect the other way counts as inactive or inconclusive. % is set by controls: 0 for no effect and ±100 for the full control effect; potency is the fitted concentration of half-maximal effect.

SMILES	DT40 TDP1 no CPT	RORgamma inh	Gal4-VP16 FLuc	DT40 TDP1 CPT	ELG1 DNA repair	ALOX12 inh
COc1ccc(OS(=O)(=O)CCc2ccccc2)cc1	.	.	.	.	.	0%
CCc1nnc(NC(=O)C2COc3ccccc3O2)s1 (stereo not drawn)	-21%	-32%	-7%	5%	?	?
CCOC(=O)c1sc(=NC(=O)c2ccco2)n(C)c1C	-15%	-18%	3%	6%	?	0%
O=C(CCl)Nc1cc2[nH]c(=O)[nH]c2cc1Br	1.8µM*	-24%	?	2.1µM*	?	2%
CC(N)c1ccc(NS(C)(=O)=O)cc1 (stereo not drawn)	.	.	.	.	.	7%
COc1ccc(OC)c(-c2n[nH]c3c2CC(=O)N(CCOc2ccccc2)C3)c1	.	.	.	.	.	3%[176 µM]
Cc1cccc(C)c1NC(=O)C(c1ccnc2ccccc12)N1CCN(C)CC1 (stereo not drawn)	18µM*	.	.	?	.	17%
CCn1ccnc1CN1CCCC(C(=O)c2ccc3cc(OC)ccc3c2)C1 (stereo not drawn)	4.6µM*	0.022µM*	1.6µM*	2.9µM*	?	3%
CCC(C)n1c(C(C)NC(=O)OCc2ccccc2)nc2cccnc21 (stereo not drawn)	.	.	.	.	.	29%
Cc1ccccc1C1CC(c2ccc(Br)cc2)Nc2nc(N)nn21 (stereo not drawn)	-28%	?	5%	-22%	1%	-13%
O=C(Nc1nccs1)c1csc(NC2CCCC2)n1	.	.	.	.	.	60%
CCC1CN(C(=O)c2ccc3nc(-c4ccccc4)cn3c2)CCN1C(C)C (stereo not drawn)	.	.	.	.	.	18%
COc1ccc2oc(=O)c(C(=O)N3CCCCC3C)cc2c1 (stereo not drawn)	.	.	.	.	.	-3%
CC(=O)N1c2ccc(S(=O)(=O)N3CCC(C(=O)Nc4cccc(C)c4)CC3)cc2CC1C (stereo not drawn)	?	43%	?	16µM*	29µM*	11%
Oc1cccc2ccc(/C=C/c3ccccc3Cl)nc12	7.3µM*	4µM*	4.5µM*	9.2µM*	?	-18%
O=C(c1ccccc1)N(Cc1cccnc1)Cc1cc2ccccc2[nH]c1=O	.	.	.	.	.	46%
COCCN1CCn2c(nc3cc(C(=O)NC(C)C)ccc32)C1	.	.	.	.	.	-16%
COc1ccc(C(=O)N2CCC3(CC2)CC(O)CCO3)c(OC)c1 (stereo not drawn)	.	.	.	.	.	-15%
N#C/C(=C\c1cccnc1)c1ccc([N+](=O)[O-])cc1	?	?	13µM*	?	?	1%
O=C(NCCN1CCN(c2ccccc2)CC1)c1cccn2c(=O)c3cc(Cl)ccc3nc12	18µM*	14%	-15%	?	-12%	-17%
Cc1ccc(CN(C(=O)C(F)(F)F)C(C(=O)NC2CCCCC2)c2ccco2)cc1 (stereo not drawn)	?	5%	-2%	?	-17%	168%[57.4 µM]
C=Cc1ccc(Cn2c(C(=O)O)c(CNCc3ccc(F)cc3)c3ccc(C)cc32)cc1	23µM*	.	.	21µM*	.	?
Cc1ccc(N2CCN(C3=NC(=O)C(Cc4ccccc4)S3)CC2)cc1 (stereo not drawn)	23µM*	34%	-5%	29µM*	-18%	-23%
S=c1[nH]nc(-c2ccc(Cl)cc2)n1Cc1ccccc1	?	1.8µM*	2.8µM*	?	9%	?
Cc1nn(-c2ccccc2)c2sc(-c3n[nH]c(=S)o3)cc12	?	2.8µM*	-10%[0.365 µM]	?	12%	?
SMILES	DT40 TDP1 no CPT	RORgamma inh	Gal4-VP16 FLuc	DT40 TDP1 CPT	ELG1 DNA repair	ALOX12 inh
CCCCC1CCC(C(=O)NC(C(=O)O)C(C)C)CC1 (stereo not drawn)	.	.	.	.	.	6%
COc1ccc2c(c1)OC[C@H]1[C@H]2N2C(=O)c3ccc(F)cc3NC(=O)[C@@]2(C)[C@H]1c1ccccc1	23µM*	.	.	18µM*	.	-3%
COc1cc(NC(=O)C2CCN(c3nc4ccccc4nc3C(F)(F)F)CC2)cc(OC)c1	26µM*	.	.	16µM*	.	-24%
COc1ccc(OC)c(CNC(=O)C2CCCN(c3ncnc4onc(-c5ccc(F)cc5)c34)C2)c1 (stereo not drawn)	-8%	.	.	4%	.	-7%
Cc1cc(C(=O)N2CCCC(CCc3c(F)cccc3F)C2)nc(C)n1 (stereo not drawn)	.	.	.	.	.	18%
CC(C)c1nc(SCC(=O)NC2CCCC2)c2ccccc2n1	?	-1%	-11%	-26%	-5%	-21%
C=CCOC(=O)C1=C(C)N(Cc2cccc(Cl)c2)C(=O)CC1c1ccccc1Cl (stereo not drawn)	.	.	.	.	.	13%
COc1cc(C2N=C(N)Nc3nc4ccccc4n32)ccc1OCCC(C)C (stereo not drawn)	18µM*	.	.	23µM*	.	?
CC1CC(C)CN(C(=O)c2ccc(-c3ccc([N+](=O)[O-])cc3)o2)C1 (stereo not drawn)	16µM*	.	.	16µM*	?	?
Clc1ccc(N/N=C/c2ccncc2)cc1Cl	?	?	-4%	-22%	?	?
CCCn1c(CNS(=O)(=O)c2ccc(C)cc2)nc2ccccc21	?	11µM*	?	?	0%	8%
COCCn1c(SC(C)C(=O)NCC2CCCO2)nc2scc(-c3ccc(F)cc3)c2c1=O (stereo not drawn)	?	.	.	-26%	?	-17%
